The record followed here is the supplement of paper PMC10849652.

The full data set covers some 7,900 targets. This sample favours those with a hit. About 0.6% of all pairs of compound and target were hits. Unmarked numbers belong to inactive results.

Sequence of UniProt Q8NCW6 (Q8NCW6 whole entry, looked up): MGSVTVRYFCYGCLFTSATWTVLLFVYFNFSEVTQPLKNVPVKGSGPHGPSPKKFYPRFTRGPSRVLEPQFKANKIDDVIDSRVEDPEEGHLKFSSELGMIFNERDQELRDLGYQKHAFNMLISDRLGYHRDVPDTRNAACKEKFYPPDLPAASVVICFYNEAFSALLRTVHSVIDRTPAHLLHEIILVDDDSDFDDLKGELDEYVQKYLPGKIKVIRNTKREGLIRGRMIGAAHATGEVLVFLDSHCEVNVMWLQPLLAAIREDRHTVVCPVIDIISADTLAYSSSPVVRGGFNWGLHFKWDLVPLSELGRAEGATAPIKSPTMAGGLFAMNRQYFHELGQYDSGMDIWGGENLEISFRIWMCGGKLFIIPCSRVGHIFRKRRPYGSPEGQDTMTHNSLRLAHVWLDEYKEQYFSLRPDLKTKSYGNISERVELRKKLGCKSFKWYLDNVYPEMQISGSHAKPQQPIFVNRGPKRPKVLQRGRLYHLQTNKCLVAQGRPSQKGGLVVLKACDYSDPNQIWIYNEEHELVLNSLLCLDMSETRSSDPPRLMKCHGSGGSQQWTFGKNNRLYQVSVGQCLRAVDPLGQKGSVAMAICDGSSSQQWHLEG
Sequence of UniProt P04035 (P04035 whole entry, looked up): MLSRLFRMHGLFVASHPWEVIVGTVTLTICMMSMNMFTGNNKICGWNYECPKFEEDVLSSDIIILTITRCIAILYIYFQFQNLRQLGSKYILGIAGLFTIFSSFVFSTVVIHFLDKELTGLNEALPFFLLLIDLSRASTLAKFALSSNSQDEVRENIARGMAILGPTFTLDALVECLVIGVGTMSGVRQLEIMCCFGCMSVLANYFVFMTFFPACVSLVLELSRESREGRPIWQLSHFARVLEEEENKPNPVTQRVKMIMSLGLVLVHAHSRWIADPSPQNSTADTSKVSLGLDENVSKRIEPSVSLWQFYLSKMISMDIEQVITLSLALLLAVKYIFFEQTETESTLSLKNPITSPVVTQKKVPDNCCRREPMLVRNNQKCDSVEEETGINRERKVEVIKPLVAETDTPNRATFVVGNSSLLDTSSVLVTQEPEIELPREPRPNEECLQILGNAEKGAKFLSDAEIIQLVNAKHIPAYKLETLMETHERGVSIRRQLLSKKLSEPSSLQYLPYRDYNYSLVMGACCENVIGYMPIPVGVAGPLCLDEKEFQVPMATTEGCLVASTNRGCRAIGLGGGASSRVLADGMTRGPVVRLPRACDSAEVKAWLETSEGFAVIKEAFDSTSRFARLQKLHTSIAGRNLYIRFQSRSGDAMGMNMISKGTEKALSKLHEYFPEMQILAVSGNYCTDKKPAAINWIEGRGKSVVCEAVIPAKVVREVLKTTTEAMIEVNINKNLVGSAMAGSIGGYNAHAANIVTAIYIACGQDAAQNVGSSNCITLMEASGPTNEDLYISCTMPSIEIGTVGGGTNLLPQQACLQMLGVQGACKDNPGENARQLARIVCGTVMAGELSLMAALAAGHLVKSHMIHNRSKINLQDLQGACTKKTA
Sequence of UniProt Q7Z4V5 (Q7Z4V5 whole entry, looked up): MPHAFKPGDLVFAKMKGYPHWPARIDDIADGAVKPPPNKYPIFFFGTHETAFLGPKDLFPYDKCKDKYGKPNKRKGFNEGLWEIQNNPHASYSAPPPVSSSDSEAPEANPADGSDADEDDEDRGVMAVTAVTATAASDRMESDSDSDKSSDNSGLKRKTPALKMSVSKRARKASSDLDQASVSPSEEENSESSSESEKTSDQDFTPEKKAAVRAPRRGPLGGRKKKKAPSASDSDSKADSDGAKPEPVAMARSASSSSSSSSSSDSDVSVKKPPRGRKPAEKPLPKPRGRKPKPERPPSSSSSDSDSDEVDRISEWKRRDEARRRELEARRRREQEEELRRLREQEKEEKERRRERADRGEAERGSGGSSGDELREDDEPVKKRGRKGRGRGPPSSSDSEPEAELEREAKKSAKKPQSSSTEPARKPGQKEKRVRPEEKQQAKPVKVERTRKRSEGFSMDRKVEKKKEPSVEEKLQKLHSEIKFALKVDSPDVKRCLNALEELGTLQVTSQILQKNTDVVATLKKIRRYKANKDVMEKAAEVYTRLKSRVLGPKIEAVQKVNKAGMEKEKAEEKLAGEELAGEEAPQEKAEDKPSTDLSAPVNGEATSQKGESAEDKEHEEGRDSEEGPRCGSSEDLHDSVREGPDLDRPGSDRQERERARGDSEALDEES
Sequence of UniProt Q9H6D7 (Q9H6D7 whole entry, looked up): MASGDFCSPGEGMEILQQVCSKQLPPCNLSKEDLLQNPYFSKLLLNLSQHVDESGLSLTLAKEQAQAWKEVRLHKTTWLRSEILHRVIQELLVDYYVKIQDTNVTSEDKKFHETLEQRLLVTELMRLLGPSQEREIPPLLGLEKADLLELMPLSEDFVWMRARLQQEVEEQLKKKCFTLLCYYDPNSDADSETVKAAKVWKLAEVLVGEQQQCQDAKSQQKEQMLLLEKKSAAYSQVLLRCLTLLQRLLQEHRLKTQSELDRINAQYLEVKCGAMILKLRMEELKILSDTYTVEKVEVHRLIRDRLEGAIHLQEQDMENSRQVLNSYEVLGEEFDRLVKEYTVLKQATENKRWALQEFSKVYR
Sequence of UniProt Q658Y4 (Q658Y4 whole entry, looked up): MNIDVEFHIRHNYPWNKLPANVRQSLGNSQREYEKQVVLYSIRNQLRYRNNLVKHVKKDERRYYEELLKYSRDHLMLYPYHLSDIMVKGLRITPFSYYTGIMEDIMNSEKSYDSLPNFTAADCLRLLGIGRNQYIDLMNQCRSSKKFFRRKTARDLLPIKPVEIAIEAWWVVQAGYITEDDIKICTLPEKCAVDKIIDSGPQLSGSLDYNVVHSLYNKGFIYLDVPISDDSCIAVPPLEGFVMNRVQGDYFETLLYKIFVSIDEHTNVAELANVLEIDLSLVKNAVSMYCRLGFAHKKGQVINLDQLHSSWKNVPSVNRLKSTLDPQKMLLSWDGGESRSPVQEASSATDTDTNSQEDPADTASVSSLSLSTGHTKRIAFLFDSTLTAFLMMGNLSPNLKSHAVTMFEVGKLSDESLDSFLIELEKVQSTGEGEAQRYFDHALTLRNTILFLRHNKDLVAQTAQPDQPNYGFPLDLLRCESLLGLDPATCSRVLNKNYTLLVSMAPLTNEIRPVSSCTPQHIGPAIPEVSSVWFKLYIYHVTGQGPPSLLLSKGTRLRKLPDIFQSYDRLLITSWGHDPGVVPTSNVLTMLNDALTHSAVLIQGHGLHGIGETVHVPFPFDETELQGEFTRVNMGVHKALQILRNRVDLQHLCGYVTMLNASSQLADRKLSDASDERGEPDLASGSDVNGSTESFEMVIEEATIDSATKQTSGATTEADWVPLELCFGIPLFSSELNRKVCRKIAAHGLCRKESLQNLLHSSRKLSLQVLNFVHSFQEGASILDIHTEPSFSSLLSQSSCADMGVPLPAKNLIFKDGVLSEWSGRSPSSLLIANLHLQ
Sequence of UniProt P30711 (P30711 whole entry, looked up): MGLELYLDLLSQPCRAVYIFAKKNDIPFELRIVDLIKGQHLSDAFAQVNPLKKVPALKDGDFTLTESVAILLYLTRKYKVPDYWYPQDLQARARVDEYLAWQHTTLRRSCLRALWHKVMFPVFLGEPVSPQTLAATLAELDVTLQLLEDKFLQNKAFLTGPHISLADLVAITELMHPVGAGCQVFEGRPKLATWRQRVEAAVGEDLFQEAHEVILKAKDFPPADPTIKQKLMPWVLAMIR
Sequence of UniProt Q1KMD3 (Q1KMD3 whole entry, looked up): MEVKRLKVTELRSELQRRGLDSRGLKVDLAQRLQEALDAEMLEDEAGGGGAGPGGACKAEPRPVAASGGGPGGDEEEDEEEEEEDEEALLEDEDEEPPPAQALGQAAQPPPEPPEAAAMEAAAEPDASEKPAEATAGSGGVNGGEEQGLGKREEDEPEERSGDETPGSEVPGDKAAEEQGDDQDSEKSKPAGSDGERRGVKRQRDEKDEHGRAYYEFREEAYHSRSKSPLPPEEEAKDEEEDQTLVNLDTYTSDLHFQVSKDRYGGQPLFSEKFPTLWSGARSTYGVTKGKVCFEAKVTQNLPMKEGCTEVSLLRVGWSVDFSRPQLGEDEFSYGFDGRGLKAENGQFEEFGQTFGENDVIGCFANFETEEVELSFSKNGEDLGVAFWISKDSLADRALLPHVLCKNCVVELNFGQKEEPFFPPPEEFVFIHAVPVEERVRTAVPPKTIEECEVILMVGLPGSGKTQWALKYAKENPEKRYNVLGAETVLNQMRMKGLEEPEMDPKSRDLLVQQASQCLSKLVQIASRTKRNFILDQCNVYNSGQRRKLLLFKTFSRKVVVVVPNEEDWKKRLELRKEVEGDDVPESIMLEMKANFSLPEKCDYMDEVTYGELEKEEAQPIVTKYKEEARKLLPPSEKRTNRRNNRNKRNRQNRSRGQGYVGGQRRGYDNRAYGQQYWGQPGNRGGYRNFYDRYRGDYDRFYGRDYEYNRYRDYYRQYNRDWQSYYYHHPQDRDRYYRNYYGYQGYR
Sequence of UniProt Q9BVP2 (Q9BVP2 whole entry, looked up): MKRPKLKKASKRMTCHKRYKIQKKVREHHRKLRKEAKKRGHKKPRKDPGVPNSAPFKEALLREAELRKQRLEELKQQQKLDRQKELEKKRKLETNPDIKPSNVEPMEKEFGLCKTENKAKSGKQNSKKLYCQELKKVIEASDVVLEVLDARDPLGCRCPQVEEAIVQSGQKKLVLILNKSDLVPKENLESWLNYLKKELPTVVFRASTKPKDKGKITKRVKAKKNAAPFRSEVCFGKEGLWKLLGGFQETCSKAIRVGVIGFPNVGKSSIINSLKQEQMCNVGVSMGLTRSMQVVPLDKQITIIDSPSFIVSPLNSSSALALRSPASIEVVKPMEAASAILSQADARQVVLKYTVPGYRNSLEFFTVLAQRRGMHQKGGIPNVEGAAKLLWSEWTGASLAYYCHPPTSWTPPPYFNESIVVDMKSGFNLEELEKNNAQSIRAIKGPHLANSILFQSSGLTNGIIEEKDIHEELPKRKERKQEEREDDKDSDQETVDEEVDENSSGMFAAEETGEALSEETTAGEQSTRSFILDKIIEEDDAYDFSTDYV
Sequence of UniProt P0CL80 (P0CL80 whole entry, looked up): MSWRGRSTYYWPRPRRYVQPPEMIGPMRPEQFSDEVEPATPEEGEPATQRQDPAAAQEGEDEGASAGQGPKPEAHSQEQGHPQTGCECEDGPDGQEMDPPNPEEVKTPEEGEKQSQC

Compound in the assay: c1cn2cc(-c3ccc4cn[nH]c4c3)nc(Nc3ccc(N4CCOCC4)cc3)c2n1 [entospletinib]
Briefly: log2 fold change, soluble protein after heating vs DMSO (PISA); higher = thermal stabilisation; K562 cells, 10 uM, 30 min; active = over 0.2 and 3.5 SD of the protein, either way, in both replicates (recomputed). Summed up:
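K562 cells at 2×10^6 cells/mL were exposed to 10 μM compound for 30 min, then aliquots were heated for 3 min across 48°C-58°C, pooled, and extracted in PBS containing 0.5% NP-40 at 4°C. The supernatant after 21,000xg for 90 min was taken as soluble protein and measured by TMTpro 16plex LC-MS/MS with channel sums equalised. Thermal stability is reported relative to control samples, with values from duplicates. Fold changes are given on a log2 scale.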
Regarding H1FX (UniProt Q92522), the log2 fold change was 0.02. As for HP1BP3 (UniProt Q5SSJ5), the figure is 0.014; as for GLRX3 (UniProt O76003), 0.001.

As for HOMER1 (UniProt Q86YM7), the log2 fold change was 0.056. Regarding FUBP3 (UniProt Q96I24), the log2 fold change is 0.022. Regarding GLUL (UniProt P15104), the log2 fold change is -0.019. Regarding IFRD1 (UniProt O00458), the log2 fold change was 0.243.

In the case of GTF2A2 (UniProt P52657), the log2 fold change is 0.014. Take HIKESHI (UniProt Q53FT3): the log2 fold change is 0.088.

As for FBXO42 (UniProt Q6P3S6), the log2 fold change is -0.049. To GSTT1 (UniProt P30711) belongs 0.013; to HHEX (UniProt Q03014), -0.076.

Take HEXA (UniProt P06865): the log2 fold change is 0. To IDH3A (UniProt P50213) belongs -0.024; to HDGFL2 (UniProt Q7Z4V5), -0.008; to GALNT11 (UniProt Q8NCW6), -0.159. To HRAS (UniProt P01112) belongs 0.027; to GNAS (UniProt Q5JWF2), 0.052; to HAUS4 (UniProt Q9H6D7), 0.147. As for FAM91A1 (UniProt Q658Y4), the figure is 0.009; as for HECTD1 (UniProt Q9ULT8), -0.057. Turning to IFT80 isoform 3 (UniProt Q9P2H3), the log2 fold change is -0.019. Turning to GPAT4 (UniProt Q86UL3), the log2 fold change is 0.055. On to FMR1 (UniProt Q06787), for which the log2 fold change is 0.01. To GNL3 (UniProt Q9BVP2) belongs -0.12; to FOXK1 (UniProt P85037), 0.262. As for HIC2 (UniProt Q96JB3), the figure is 0.129; as for H2AZ1 (UniProt P0C0S5), -0.001. With GATD1 (UniProt Q8NB37), the log2 fold change was -0.021. To HNRNPC isoform 2 (UniProt P07910) belongs 0.274; to HIP1 (UniProt O00291), -0.04. With GNPAT (UniProt O15228), the log2 fold change is 0.003. To HNRNPUL2 (UniProt Q1KMD3) belongs 0.007. As for GAGE12F (UniProt P0CL80), the figure is 0.031; as for HTATIP2 isoform 3 (UniProt Q9BUP3), 0.003; as for HDAC2 (UniProt Q92769), 0. To HMGCR isoform 3 (UniProt P04035) belongs -0.29; to FBXO9 (UniProt Q9UK97), -0.065. With HSPA8 (UniProt P11142), the log2 fold change was 0.043. To GEMIN6 (UniProt Q8WXD5) belongs 0.082.
